From PubChem BioAssay AID1778 (Sanford-Burnham Center for Chemical Genomics, 2009)
The whole screen tested about 290,000 compounds, of which about 260 (0.09%) were called active. Rule as the data show it: active = inhibition above about 50%; inactive = the rest. The sample as a whole holds a higher share of actives than the screen did. Potency and affinity values are given separately.

biological target: Kappa-type opioid receptor (Homo sapiens) (UniProt P41145); assay: kappa opioid receptor blockers – cell-based, luminescence, uHTS (AID 1778); conditions: KOR beta-arrestin recruitment, antagonist mode, hits give high values; at 10 µM unless noted
Sequence (P41145 whole entry, looked up): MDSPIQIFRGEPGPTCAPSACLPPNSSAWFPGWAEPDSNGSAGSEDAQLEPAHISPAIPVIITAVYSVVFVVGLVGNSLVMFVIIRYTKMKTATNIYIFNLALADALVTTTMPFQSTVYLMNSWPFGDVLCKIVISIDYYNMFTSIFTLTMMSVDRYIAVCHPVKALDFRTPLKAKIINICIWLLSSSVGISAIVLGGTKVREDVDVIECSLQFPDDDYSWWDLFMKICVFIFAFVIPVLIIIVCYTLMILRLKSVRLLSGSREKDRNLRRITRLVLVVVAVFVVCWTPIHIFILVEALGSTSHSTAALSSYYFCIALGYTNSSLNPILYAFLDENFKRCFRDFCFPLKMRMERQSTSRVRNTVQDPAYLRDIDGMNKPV

inhibition, active:
O=[N+]([O-])c1c(Nc2cccc(O)c2)cc(Cl)c2nonc12 114% [at 20 µM]
Oc1[nH]c(N=C2N=c3ccccc3=N2)c2ccccc12 59.4%
Cc1ccc(S(=O)(=O)Nc2cccc3ncccc23)s1 107%
O=C(/C=C/c1cccnc1)/C=C/c1cccnc1 57.9%
Oc1c(CN2CCN(c3ccccc3)CC2)cc(Br)c2cccnc12 64%
Cc1ccc(Cc2cnc(N3C(=N)SC(C)C3=O)s2)cc1 (stereo not given) 88.5%

inhibition, inactive:
Cc1ccc(N=Nc2ccc3ccccc3c2O)cc1 15.6% [at 20 µM]
Cc1cc(NS(=O)(=O)c2ccc(NC(=O)c3ccc(Cl)cc3Cl)cc2)no1 -5.5%
COc1cc2c(cc1OC)C1(CCCC1)CNC2c1ccc([N+](=O)[O-])cc1 (stereo not given) -8.4%
COc1cccc(N=Nc2ccc3ccccc3c2O)c1 1.7% [at 20 µM]
CNC(=O)COC(=O)c1ccccc1C(=O)c1ccc(Cl)c([N+](=O)[O-])c1 -7.4%
COc1ccccc1NC(=O)CN1CC(=O)Nc2ccccc21 0%
Cc1cc(C(=O)Nc2ccc(Br)cc2)cs1 9.2%
C=CCN1C(=O)C(CC(=O)O)SC1=Nc1ccc(C(=O)O)cc1 (stereo not given) 5.3%
CCCCOc1ccc(C(=O)NNC(=S)NC(=O)CC)cc1 26.3%
COc1ccc(CNC(=O)c2ccc(CN3CCOCC3)cc2)cc1 -18.5%
Cc1ccc(SC[C@H](CC(C)C)N2CCN(C)CCC2=O)cc1 30.9%
CCOc1cc(/C=C2\SC(=N)N(c3nccs3)C2=O)ccc1OCCN1CCOCC1 -3.5%
CCCOc1cccc(-c2cc(C(=O)NN)c3ccccc3n2)c1 -44.7%
COc1ccc(N=Nc2ccc3ccccc3c2)c(O)c1 -6.2% [at 20 µM]
COC(=O)c1cccc(-n2c(=O)n(Cc3ccccc3)c(=O)c3[nH]cnc32)c1C 23.8%
c1coc(CN=C2NC(=NCc3ccco3)c3ccccc32)c1 -31.2%
O=C1COc2ccc(S(=O)(=O)NCc3ccc(Cl)cc3)cc2N1 -23.4%
CC(CCc1ccccc1)NC(=O)c1ccc(NC(=O)c2ccc(Cl)cc2Cl)cc1 (stereo not given) 26.3%
CCc1nnc(NC(=O)c2ccc(-c3ccccc3F)o2)s1 -18.1%
CCOc1ccc(C(=O)Nc2ccc3c(c2)OCCO3)cc1 -31.1%
O=C(NNC(=O)C1CC=CCC1C(=O)O)c1cccs1 (stereo not given) 30.6%
O=C(NC(=S)N1CCN(c2ccc(C(F)(F)F)cc2[N+](=O)[O-])CC1)c1cccs1 6.2%
Cc1ccc2nc(-c3ccccn3)[nH]c2c1 -33.9% [at 20 µM]
COc1ccc(CC(=O)Nc2ccc(C(C)=O)cc2)cc1 -81.9% [at 20 µM]
Nc1nc2sc3c(c2c(=O)s1)CCCC3 -49.8%
NNC(=O)c1cc(-c2cccs2)nc2ccccc12 40.8%
COc1ccc(C(=O)/C=C/C(=O)N(Cc2ccc3c(c2)OCO3)C(C(=O)NC2CCCCC2)c2ccncc2)c(O)c1 (stereo not given) 15.5%
Cc1cn(-c2cc(C(=O)Nc3ccc(C)c(NC(=O)C(=O)c4c[nH]c5ccccc45)c3)cc(C(F)(F)F)c2)cn1 0.6%
CCc1cc2c(=O)[nH]c(-c3ccncc3)nc2s1 -17.3%
O=S1(=O)NC(=NCCc2ccccn2)c2ccccc21 20.9%
COc1ccc(NC(=O)C2CC(=O)N(c3ccccc3C)C2)c(OC)c1 (stereo not given) -5%
Cc1ccc(Cc2cnc(N3C(=N)SC(c4ccccc4)C3=O)s2)cc1 (stereo not given) 37.3%
Cc1cccc(NC(=S)NC(NC(=O)OCc2ccccc2)C(Cl)(Cl)Cl)c1 (stereo not given) -6.6%
Cc1ccc(NC(=S)NCCCN2CCOCC2)cc1 6.6%
CCOC(=O)c1nn(-c2ccccc2C)c2nc(CC(C)C)c(C#N)c(=O)n12 -35.8%
CN1CCC(N(C)S(=O)(=O)c2ccc(F)cc2F)CC1 -33.5%
CC(/C=N\N1CCN(c2ccc(Cl)cc2)CC1)=C\c1ccccc1 53.7%
Cc1ccc(C(=O)O)cc1-n1c(=O)n(Cc2ccccc2)c(=O)c2[nH]cnc21 -9.2%
CCc1nnc(NC(=O)c2c(OC)cccc2OC)s1 -5.6%
Cc1nc2cncc(Br)c2n1C -11.9%
Oc1c(/C=N/c2ccccn2)sc2ccccc12 -1.9%
O=C(CCN1C(=O)[C@@H]2Cc3ccccc3CN2C1=O)N[C@H](Cc1ccccc1)C(=O)O -10% [at 20 µM]
CC(C)(C)NC(=O)c1cc(NC(=O)c2cccs2)cc(NC(=O)c2cccs2)c1 -34.4%
COc1ccc(C(c2nnnn2C2CCCC2)N2CCC(C)CC2)cc1 (stereo not given) -3%
O=C(c1ccccn1)N1CCN(c2cccc(C(F)(F)F)c2)CC1 -1.3%
O=C(Nc1ccccc1Oc1ccsc1C(=O)O)c1ccccc1 11%
COC(=O)CCC(=O)Nc1c(C)n(C)n(-c2ccccc2)c1=O 22.3% [at 20 µM]
COc1cc2c(c(OC)c1OC)-c1c(cc3c(c1OC)OCO3)[C@@H](OC(C)=O)[C@H](C)[C@H](C)C2 20.4%
CN(NC(=O)COc1ccccc1)c1ccccc1 5.9%
CC(=O)/C(=N\Nc1ccccc1Cl)Sc1cccc2cccnc12 -17.2%
Cc1ccc(-c2cc(C(=O)Nc3cc(C)ccc3C)[nH]n2)c(O)c1 9.1%
CC(=O)c1ccc(NC(=S)N2CCCC(CO)C2)cc1 (stereo not given) 35.3%
COc1cccc(C(=O)Oc2cc(C)[nH]c(=O)c2[N+](=O)[O-])c1OC 6.3%
Cc1cccc(CSc2ccc3nnc(-c4ccccn4)n3n2)c1 8.5%
CC(=O)Oc1ccc(C23CC4CC(CC(C4)C2)C3)cc1C(=O)O -9%
COc1ccc(-n2nc3c(N)n[nH]c3cc2=O)cc1 -30.3% [at 20 µM]
O=C(Nc1nnc(SCc2ccc(F)cc2)s1)c1cccnc1Cl 13%
CCCNC(=S)N1CCN(c2nc(-c3ccc(C)cc3)cs2)CC1 -15.3% [at 20 µM]
Nc1c2c(nc3sc4c(c13)CCCC4)-c1ccccc1CC2 9.5%
C=CCOC(=O)C(=O)/C=C/c1ccc2c(c1)Cc1ccccc1-2 -23.3%
COC(=O)c1c(NC(=O)CN2CCN(c3ncccn3)CC2)sc(C(N)=O)c1C -4.1%
Cc1c(Nc2cc(N3CCOCC3)c3nonc3c2[N+](=O)[O-])c(=O)n(-c2ccccc2)n1C 25.4%
COc1cc(-c2[nH]ncc2CN2CCN(Cc3cccs3)CC2)cc(OC)c1OC -18.5%
C=CCNC(=S)N/N=C(\C)c1cccnc1 3.5%
CCNc1nc(Oc2ccc(C(=O)OC)cc2)nc(SC)n1 1.5%
COc1ccc(OCC(=O)Nc2cc(NC(=O)c3ccco3)ccc2OC)cc1 4.9%
CCn1c(=O)c2sccc2n2c(CCCC(=O)NCCc3ccc(S(N)(=O)=O)cc3)nnc12 -3%
Cc1ccccc1C(=O)NC1CC2CCCC(C1)N2Cc1ccccc1 (stereo not given) -8.6% [at 20 µM]
COc1ccc(N2CCN(C(C)C(=O)N3CC(C)OC(C)C3)CC2)cc1 (stereo not given) -2.4%
O=C(N/N=C/c1cc(Br)cc([N+](=O)[O-])c1O)c1ccc(NC(=O)c2ccc(F)cc2)cc1 -22.2%
CCOc1ccc(CCNS(=O)(=O)c2cnc[nH]2)cc1OCC -14.7%
CCCSc1cc(NCCOC(C)=O)c([N+](=O)[O-])c2nonc12 -12.8%
Cc1cccc(NC(=O)COC(=O)c2ccccc2SCC(=O)N2CCCC2)c1 30.1%
COC(=O)Cc1cc(=O)n(-c2nc3ccccc3[nH]2)[nH]1 21.2%
Nc1ccc(N=Nc2ccccc2)c2cccnc12 -4.3%
CN(C(=O)COC(=O)c1cc2c(s1)CCCCC2)C1CCS(=O)(=O)C1 (stereo not given) 31.3%
CC(C)Oc1ccc(N2CC(C(=O)Nc3ccccn3)CC2=O)cc1 (stereo not given) 19.8% [at 20 µM]
COc1ccc(OC)c2c1C(=O)c1ccccc1C2=O -4.5%
O=C(COc1ccccc1)N1CCN=C1SCc1ccc(F)cc1 2.9%
CNC(=S)N1N=C(c2ccc(C)cc2)CC1c1ccc(N(C)C)cc1 (stereo not given) 7.7%
Oc1c(N=Nc2ccc(F)cc2)ccc2ccccc12 7.2% [at 20 µM]
Cc1cc(OCC(=O)Nc2ccc(S(=O)(=O)N3CCN(C)CC3)cc2)ccc1Br 3.2%
O=C(/C=C/c1cccc([N+](=O)[O-])c1)c1cccs1 14.1%
COc1ccc(NC(=O)/C(Cl)=C(/Cl)S(=O)Cc2ccc(Cl)cc2)cn1 (stereo not given) 48.8%
COc1ccccc1/C=N/N1C(=O)c2cccc3cccc(c23)C1=O -44.5%
CN(Cc1cnn(-c2ccccc2)c1)C(=O)C1CCC(=O)N(C2CC2)C1 (stereo not given) 9.1%
Cc1cc(OCC(=O)Nc2ccc(S(=O)(=O)N3CCN(C)CC3)cc2)ccc1Cl -13.3%
COc1ccc(CSc2cccc3cccnc23)cc1[N+](=O)[O-] -30.5%
CC1(C)CC(=O)C(/C=N/c2ccccn2)=C(O)C1 40.5%
